PubChem BioAssay AID1454 (National Center for Advancing Translational Sciences (NCATS), 2008)
About 550 (0.42%) of roughly 130,000 compounds were called active. About 4% were inconclusive and are not listed. The full list was thinned out, with actives kept by preference. A number with no mark means an inactive call. Calls come from the whole dose curve; as a rule, active = well fitted inhibition curve with a large enough effect; inconclusive = small, poorly fitted or top-dose-only effect, or effect the other way; inactive = flat fitted curve, though single readings scatter.

assay: qHTS Assay for Inhibitors of the ERK Signaling Pathway using a Homogeneous Screening Assay; Stimulation with EGF; conditions: HEK293-V1b, EGF-stimulated phospho-ERK AlphaScreen; series mostly up to 11.5 µM; activity change, negative = inhibition: at the top concentration; note: nearly all actives have a fitted effect of over 55% in size;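 for activity change, negative = inhibition: plate controls were stimulated vehicle wells for no effect and unstimulated vehicle basal for full effect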
Summary of the method: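 Cell line HEK293 (stable V1b), low serum overnight. Pretreatment: compound 30 min, 37C. EGF 25 nM, 5 min. Detection: SureFire AlphaScreen, 5 h RT. AC50 via standard Hill equation.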
Potency is the fitted concentration of half-maximal effect.

SMILES	activity change, negative = inhibition	Potency
Cc1cc(OCCCC(=O)NCCN2C(=O)S/C(=C\c3cccnc3)C2=O)ccc1Cl	5.87%	
CC(C)C1Nc2c(C(=O)O)cccc2C(Nc2ccccc2C(=O)O)C1(C)C (centres undefined)	1.59%	
Cc1cc(=O)oc2c(C(=O)c3ccccc3)c(OCC(N)=O)ccc12	1.12% [at 57.5 µM]	
COc1ccc(Cc2nnc(NC(=O)c3cc(OC)c(OC)c(OC)c3)s2)cc1OC	1.01%	
Oc1ccc2ccccc2c1C=Nc1ccccc1	10.2% [at 57.5 µM]	
CCC(C)N1C(=S)SC(C)(C)C1N(O)C(=O)NC1CCCCC1 (centres undefined)	-10.1% [at 57.5 µM]	
Cc1cc(C)c2c(NC(=O)C3CC3)nn(C)c2n1	0.186%	
CN(Cc1cc2cc(F)ccc2[nH]1)Cc1nc(-c2cnccn2)no1	-6.42%	
O=C(O)c1n[nH]nc1-c1ccccc1	-3%	
CN(C)c1ccc(/C=N/NC(=O)C(O)c2ccc(Br)cc2)cc1 (centres undefined)	13.4%	
CCOc1ccc(/C=C(/NC(=O)c2ccccc2)C(=O)NCCC(=O)O)cc1	-5.71%	
Oc1ccc(N=Cc2c(O)ccc3ccccc23)cc1	-7% [at 57.5 µM]	
CCOCCCNC(=O)C(NC(=O)Cc1c[nH]c2ccccc12)c1ccc(OC)cc1 (centres undefined)	-5%	
CN(C)c1ccc(Nc2c3c4c(cccc4n(C)c2=O)C(=O)c2ccccc2-3)cc1		3.16 µM (active)
Cc1ccc(OCC(=O)Nc2nnc(-c3ccco3)s2)cc1	3.26% [at 57.5 µM]	
O=C(COc1ccc(Cl)cc1[N+](=O)[O-])N1CCCCC1	-19.8%	
O=C(Cc1ccc(F)cc1)N1CCN=C1SCc1cccc([N+](=O)[O-])c1	-1.53%	

SMILES	activity change, negative = inhibition	Potency
NS(=O)(=O)c1ccc(CCNC(=O)c2ccc(Cl)cc2[N+](=O)[O-])cc1	-7.68%	
CCN1CCN(C(=O)c2ccc(CN(c3ccc(C)c(C)c3)S(C)(=O)=O)cc2)CC1	-11.4%	
O=C(NC1(C(F)(F)F)NC(=O)N(C2CCCCC2)C1=O)c1ccco1 (centres undefined)	-9.23%	
COc1ccc(N=Nc2ccc(O)c(P(=O)(c3ccccc3)c3ccccc3)c2)cc1	-14.3% [at 57.5 µM]	
CCN(CC)CCCN=Cc1c(O)n(-c2ccc(C)cc2)c(=O)c2ccccc12	-15.5% [at 57.5 µM]	
Cc1cccc(N=Nc2c(C)[nH]n(-c3ccccc3)c2=O)c1		7.08 µM (active)
Cc1ccnc(NC(=O)c2ccc(Cl)c([N+](=O)[O-])c2)c1	-6.64%	
CC1=NNC(=O)C1CCC(=O)N/N=C(\C)c1ccc(Cl)cc1 (centres undefined)	-12.6% [at 57.5 µM]	
CC(=O)N(OCc1ccc(OC(C)C)c(Cl)c1)C(C)=O	3.04% [at 57.5 µM]	
COc1ccc(OCC(O)CNCCNc2nccc(C(F)(F)F)n2)cc1 (centres undefined)	2.31% [at 57.5 µM]	
O=C(CCNc1n[nH]c(=O)[nH]c1=O)N/N=C\c1ccc(Br)cc1	4.1% [at 57.5 µM]	
Cc1cc(=O)[nH]c(S)c1C#N	-5.86% [at 57.5 µM]	
Cc1ccc(C(=O)Nc2nc(N)n(-c3ccccc3)n2)cc1	3.9% [at 57.5 µM]	
O=C(CC(=O)N/N=C\c1ccc(F)cc1)NCCc1ccccc1	-8.99%	
Cc1nn(-c2ccccc2)c(Cl)c1/C=C/C(=O)c1ccc(O)cc1		15.8 µM (active)
O=C(NCc1ccco1)C(=O)c1cn(CC(=O)N2CCCCCC2)c2ccccc12	-3.82%	
N#C/C(=C\N1CCOCC1)S(=O)(=O)c1ccc(Cl)cc1	-6.91% [at 57.5 µM]	
